Bioassay records (PubChem BioAssay)
Shown are actives, neighbours in structure and some others; about 3.1% of the full set was active somewhere.
TDP1 inh: TDP1 (human) enzyme inhibition. Q9NUW8. recombinant TDP1, AlphaScreen DNA substrate cleavage. Potency, µM (series often up to 130 µM), for inactives: top-dose activity change, negative = inhibition, most hits filed as inhibitors. 350,000 tested, 0.28% active. AID 485290; also: % is scaled to controls: 0 for no effect and ±100 for the full control effect; nearly all actives have a fitted effect of over 40% in size
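E. coli-derived human Tdp1, 1 nM final. Cpd preinc 15 min RT; substrate 15 nM final, 5 min RT; AS bead mix 10 ug/ml final, 10 min RT. Signal loss = tyrosine-FITC cleavage. No-enzyme wells = max signal.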
PLK1 PBD inh: PLK1 (human) polo-box domain binding inhibition; P53350; Plk1 PBD binding of FITC phosphopeptide, fluorescence polarization; Potency, µM, for the others: max response, negative = inhibition, usual class: inhibitors; 360,000 tested, 2.8% active; AID 720504; also: series mostly up to about 57 µM; % is scaled to controls: 0 for no effect and ±100 for the full control effect; nearly all actives have a fitted effect of over 65% in size
Pin1 inh: blocks the human prolyl isomerase Pin1; Pin1 FP peptide displacement, HiFluor488, 10 min; Potency, µM (series often up to 115 µM), for the others: top-dose activity, negative = inhibition, usual class: inhibitors; 390,000 tested, 0.009% active; active = well fitted inhibition curve with a large enough effect in the polarisation, with a control signal flat, not every such curve was filed as active; inconclusive = small, poorly fitted or top-dose-only effect, or effect the other way, or a change in a side signal; inactive = no such curve, though single readings can be large or run the other way; the % refers to the polarisation; also: % is scaled to controls: 0 for no effect and ±100 for the full control effect
Target sequence (Q13526 whole entry, looked up): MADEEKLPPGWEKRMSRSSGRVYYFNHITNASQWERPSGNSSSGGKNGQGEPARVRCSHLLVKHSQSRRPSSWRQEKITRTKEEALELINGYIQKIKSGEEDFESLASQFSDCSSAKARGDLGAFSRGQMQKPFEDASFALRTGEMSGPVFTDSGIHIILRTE
Tb PFK block: blocks T. brucei phosphofructokinase; O15648; T. brucei PFK, ADP-Glo luminescence; Potency, µM (top dose mostly 57.5 µM), for the others: at the highest dose activity, negative = inhibition, most hits filed as inhibitors; 330,000 tested, 0.17% active; AID 485367;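 also: 0% = uninhibited 1x PFK enzyme wells and -100% = no-enzyme wells; nearly all actives have a fitted effect of over 60% in size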
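In TEA buffer at pH 8.0 with 5 mM MgCl2, enzyme (1.25 nM) converted F6P (0.5 mM) and ATP (0.1 mM) for 45 min at room temperature. ADP product was read by luciferase luminescence.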
S-ASM inh: inhibitors of human secretory acid sphingomyelinase. P17405. placental ASM, HMU-PC fluorogenic substrate, 60 min. Potency, µM (doses to about 57.5 µM), for inactives: at the highest dose activity change, negative = inhibition, usual class: inhibitors. 340,000 tested, 0.006% active
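Human placenta-derived ASM preincubated with compound 10 min at room temperature, then reacted with 9 uM (final) fluorogenic HMU-PC substrate for 60 min at 37 C. Stop solution raises pH to 10; fluorescence read at Ex 386/Em 447 nm.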
VDR inhibitor: inhibitors of human vitamin D receptor; 400,000 tested, 0.93% active; AID 504847; VDR-SRC2-3 peptide fluorescence polarization, 2 h; P11473; Potency, µM, for inactives: max response, negative = inhibition, usual class: inhibitors; also: % is scaled to controls: 0 for no effect and ±100 for the full control effect
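FP read-out; VDR + SRC2-3 coactivator peptide; 23 nl compound by pintool; 2 h RT incubation; reagents held at 4 deg C, protected from light.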
An asterisk follows results filed as active; i = inactive; ? = inconclusive; . = no result shown; [ ] = remark or other dose. Unless noted, calls follow the shape of the dose curve; as a rule, active = well fitted curve in the direction sought with a large enough effect; inconclusive = small, poorly fitted or top-dose-only effect, or another doubt; inactive = no such curve, though single readings can be large; an effect the other way counts as inactive or inconclusive. Potency is read from the fitted curve at half-maximal effect.

SMILES | TDP1 inh | PLK1 PBD inh | Pin1 inh | Tb PFK block | S-ASM inh | VDR inhibitor
O=C1N/C(=N\S(=O)(=O)c2ccccc2)S/C1=C\c1cc([N+](=O)[O-])ccc1O | 11% | 27% | ? | 14% | -5% | ?
COCCCNc1nc2c(-c3cccc(Br)c3)nnn2c2ccccc12 | -9% | . | -11% | . | . | -8%
CCCCOC(=O)c1sc2nc(N3CCOCC3)c3c(c2c1N)CC(C)(C)OC3 | 8% | -5% | 2% | 0% | i | 10%
CC1=C(C#N)c2nc(N)c(C#N)c(C)c2/C1=C\c1ccc(-c2ccccc2C(=O)O)o1 | . | 27µM* | . | -1% | -18% | 8%
Clc1cccc(N/N=C/c2ccncc2)c1 | 8% | -14% | -3% | -3% | -1% | 8%
O=C(NCc1ccc(Cl)cc1)c1n[nH]c([N+](=O)[O-])c1Cl | 8% | 19µM* | -1% | -22% | 5% | ?
O=C1CC(c2ccc3c(c2)OCCO3)Oc2ccc([N+](=O)[O-])cc21 (stereo unspecified) | . | -17% | 22% | 4% | -2% | 20µM*
O=c1cc(-c2ccccc2)ss1 | . | 12µM* | 0% | . | -2% | ?
Cc1ccc(C2CC(=O)N3CN(Cc4ccco4)CSC3=C2C#N)cc1 (stereo unspecified) | 4% | 27µM* | -18% | -3% | -6% | ?
Cc1nn(C(C)C(=O)NC2C(=O)N3C(C(=O)O)=C(CSc4nnnn4C)CSC23)cc1Cl (stereo unspecified) | -9% | -27% | -21% | ? | -2% | -8%
Cc1ccc(-n2c(=O)c3c(cnn3C)n(Cc3ccc(Cl)cc3)c2=O)cc1 | 9% | . | 17% | . | . | 89µM*
CC1CCc2nn(CC(=O)NCc3ccco3)cc2C1 (stereo unspecified) | 0% | 30µM* | 3% | -2% | -8% | -12%
CC(C)C(N)C(=O)O (stereo unspecified) | 1% | . | . | . | . | 5%
O=C(CSc1nnc(-c2ccco2)c(-c2ccco2)n1)Nc1ccccc1 | . | 19µM* | ? | ? | -14% | ?
CC(C)c1ccc(N2C(=O)CC(Sc3nc4ccccc4o3)C2=O)cc1 (stereo unspecified) | 2% | -19% | 26% | -5% | -3% | -1%
CCCCCCCCNCCS(=O)(=O)NN1CCOCC1 | 0%[56.1 µM] | 7.5µM* | 2% | 2% | -4% | -17%
CCCCCn1c(=N)n(CC(O)COc2cccc(C)c2)c2ccccc21 (stereo unspecified) | -1% | . | 6% | . | . | -7%
c1ccc(CN2CCN(C(c3ccccc3)c3ccccc3)CC2)cc1 | . | 6% | -4% | 1% | -2% | -3%
Cc1oc2cc(O)ccc2c(=O)c1-c1nncn1-c1ccccc1 | 8% | 30µM* | ? | 1% | 181% | 8%
C=CCOc1ccc(C(c2c(O)nc(SC)[nH]c2=O)c2c(O)nc(SC)[nH]c2=O)cc1 | . | 12µM* | -6% | . | 2% | 22µM*
CC(=O)OC(C[N+]1(C)CCCCCC1)c1ccccc1 (stereo unspecified) | . | -3% | 2% | -1% | 2% | -13%
COc1ccc(CCCC(=O)Nc2ccc(F)cc2)cc1 | -1% | 21µM* | 6% | -3% | -1% | -19%
O=C1c2ccccc2C(=O)N1c1cncc2ccccc12 | 3% | . | 0% | . | . | .
Oc1ccc(N=Cc2ccc(O)c(O)c2)cc1 | 0% | 21µM* | ? | -11% | -2% | ?
O=C(O)COc1c(Cl)cc(/C=C2\NC(=O)NC2=O)cc1Br | 1% | -6% | -3% | -3% | 7% | 7%
CCOC(=O)c1nn(-c2ccc(OC)cc2)c(=O)c2c(N)scc12 | -3% | ? | -3% | -23% | -10% | 18µM*
CSc1ccc(-c2sc(Nc3ccccc3)n[n+]2-c2ccccc2)cc1 | . | 24µM* | 17% | 0% | -16% | -12%
